{"source": "PubChem BioAssay (Tox21)", "note": "Records with an inconclusive call do not appear. A call without a number means that no potency is given here. Values without a mark were called inactive. Active and inactive are the calls of the source. The call rests on the fitted dose curve; in most records, active means well fitted cell-killing curve with a large enough effect in the repeat runs; inconclusive means weak or mixed curves, or effect the other way; inactive means flat fitted curve, though single readings scatter.", "data": [{"experiment": "qHTS assay to identify small molecule agonists of the constitutive androstane receptor (CAR) signaling pathway - cell viability counter screen (AID 1224836); further: nearly all actives have a fitted effect of over 45% in size", "conditions": "HepG2-CYP2B6-hCAR viability, CellTiter-Fluor, 23 h, PK11195 added to every well; series mostly up to 92.4 µM", "description": "U.S. Tox21 Program National Center for Advancing Translational Sciences [NCATS] NIH Chemical Genomics Center [NCGC] U.S. Environmental Protection Agency [EPA] National Institutes of Environmental Health Sciences [NIEHS] National Toxicology Program [NTP] U.S. Food and Drug Administration [FDA] Tox21 Assay Overview: The constitutive androstane receptor (CAR) is a nuclear receptor which regulates multiple drug metabolizing enzymes (DMEs) and transporters. Activating CAR will generally increase the transcription and subsequent translation of CYP2B6 and CYP3A4. These two DMEs represent about 50% of the drug metabolizing potential in the body. […] Recently, there have also been studies performed indicating CARs role in energy metabolism and cancer therapy. Therefore, inducing CARs activity could have a potential effect on diabetes and cancer. Identifying environmental toxins and compounds which modulate CAR, through the use of the Tox21 10K compound collection, will be an important step in determining the toxicity and potential therapeutic effects these factors will have on the human body. To differentiate true CAR agonists from cytotoxic substances, the assay is multiplexed with a cell viability assay.\nTox21 Assay Protocol Summary: A double-stable (hCAR and CYP2B6-2.2kb) transfected cell line, derived from human hepatoma (HepG2) cells, was utilized for the duration of the quantitative high-throughput screens. The HepG2-CYP2B6-hCAR cells were dispensed at 2500 cells/4 uL/well in 1536-well white solid bottom plates using a Multidrop Combi. After the assay plates were incubated at 37 C/5% CO2 for 4 hrs, 23 nL of compounds at 15 concentrations (from 5-48 columns) or positive control (from 1 to 4 columns) were transferred to the assay plates using a Pintool station. One uL of PK11195 (final concentration = 0.75 uM) was added, using a Flying Reagent Dispenser, inside each well. After a 23 hr incubation period at 37 C/5% CO2, 1 uL of CellTiter-Fluor reagent was added into each well of the assay plates using a Flying Reagent Dispenser. The fluorescence intensity in the plates was then measured using a ViewLux plate reader.", "values": [{"smiles": "CCCCCCCCCCCC(=O)OC[C@@H](O)[C@H]1OC[C@H](OCCO)[C@H]1OCCO", "Potency": "inactive"}, {"smiles": "CC(C)(COC(=O)c1ccccc1)COC(=O)c1ccccc1", "Potency": "inactive"}, {"smiles": "O=C(O)C(S)C(S)C(=O)O", "note": "(stereo not given)", "Potency": "inactive"}, {"smiles": "CC(=O)c1ccc2c(c1)N(CCCN(C)C)c1ccccc1S2", "Potency": "inactive"}, {"smiles": "CC(C)Nc1ccc(NC(C)C)c2c1C(=O)c1ccccc1C2=O", "Potency": "inactive"}, {"smiles": "COc1ccc(C)cc1[N+](=O)[O-]", "Potency": "inactive"}, {"smiles": "OCCNCc1ccccc1", "Potency": "inactive"}, {"smiles": "NC(N)=NCCC[C@H](N)C(=O)O", "viability change, negative = cytotoxic": "0.813% [at 8.39 µM]"}, {"smiles": "CCCCCCCCCCCc1ccccc1", "Potency": "inactive"}, {"smiles": "CCCCNc1ccc(C(=O)OCCOCCOCCOCCOCCOCCOCCOCCOCCOC)cc1", "Potency": "inactive"}, {"smiles": "CC(C)(O)c1ccc(CNC(=O)c2cccnc2Oc2ccc(F)cc2)cc1", "Potency": "inactive"}, {"smiles": "Nc1cccc([N+](=O)[O-])c1", "Potency": "inactive"}, {"smiles": "O=C(O)c1nc(Cl)c(Cl)c(Cl)c1Cl", "Potency": "inactive"}, {"smiles": "C/C(=C(\\CCOP(=O)(O)O)SC(=O)c1ccccc1)N(C=O)Cc1cnc(C)nc1N", "viability change, negative = cytotoxic": "-1.07% [at 8.39 µM]"}, {"smiles": "Cc1cc(N)c2cc(NC(=O)Nc3ccc4nc(C)cc(N)c4c3)ccc2n1", "Potency": "inactive"}, {"smiles": "COc1cc(C(=O)OCCCN2CCCN(CCCOC(=O)c3cc(OC)c(OC)c(OC)c3)CC2)cc(OC)c1OC", "Potency": "inactive"}, {"smiles": "CN(C)CCN(Cc1ccccc1)c1ccccn1", "Potency": "inactive"}, {"smiles": "NC(=O)C(c1ccccc1)(c1ccccc1)[C@@H]1CCN(CCc2ccc3c(c2)CCO3)C1", "Potency": "inactive"}, {"smiles": "CCC(CC)Nc1ccc(C)c(C)c1", "Potency": "inactive"}, {"smiles": "CN(C)CCN(Cc1ccc(Cl)cc1)c1ccccn1", "Potency": "inactive"}, {"smiles": "c1cc(CCCc2ccncc2)ccn1", "Potency": "inactive"}, {"smiles": "CC(C)(CO)[N+](=O)[O-]", "Potency": "inactive"}, {"smiles": "CC(=O)[O][Al]", "Potency": "inactive"}, {"smiles": "CCOC(=O)C(=O)CCc1ccccc1", "Potency": "inactive"}, {"smiles": "CCO[C@H](Cc1ccc(OCCc2ccc(OS(C)(=O)=O)cc2)cc1)C(=O)O", "Potency": "inactive"}, {"smiles": "Cc1cccc(C)c1NC(=O)CN(CC(=O)O)CC(=O)O", "Potency": "inactive"}, {"smiles": "C[C@H]1C[C@H]2[C@@H]3CCC4=CC(=O)C=C[C@]4(C)[C@@]3(Cl)[C@@H](O)C[C@]2(C)[C@@]1(O)C(=O)CO", "Potency": "inactive"}, {"smiles": "COc1ccc(C(=O)Nc2nc3ccccc3c(NCc3ccccc3)c2C#N)cc1", "Potency": "inactive"}, {"smiles": "O=C(O)CC(=O)C(=O)O", "Potency": "inactive"}, {"smiles": "CC1OC(=O)C(C)OC1=O", "note": "(stereo not given)", "Potency": "inactive"}, {"smiles": "OC[C@H]1O[C@@H](OCCc2ccc(O)cc2)[C@H](O)[C@@H](O)[C@@H]1O", "Potency": "inactive"}, {"smiles": "Nc1ccccc1S(=O)(=O)c1ccccc1", "Potency": "inactive"}, {"smiles": "O=C(O)c1ccco1", "Potency": "inactive"}, {"smiles": "COc1ccnc(CS(=O)c2nc3ccc(OC(F)F)cc3[nH]2)c1OC", "note": "(stereo not given)", "Potency": "inactive"}, {"smiles": "C=CCOc1ccccc1OCC(O)CNC(C)C", "note": "(stereo not given)", "Potency": "inactive"}, {"smiles": "COc1ccc(C(=O)c2ccc(OC)cc2O)c(O)c1", "Potency": "inactive"}, {"smiles": "CC(C)(C)Cl", "Potency": "inactive"}, {"smiles": "C=CC(=O)OCCOc1ccccc1", "Potency": "inactive"}, {"smiles": "CC(=O)OC[C@H]1O[C@@H](n2ncc(=O)[nH]c2=O)[C@H](OC(C)=O)[C@@H]1OC(C)=O", "Potency": "inactive"}, {"smiles": "c1ccc(-c2ccccn2)nc1", "Potency": "inactive"}]}]}
